We go through eleven molecules from PubChem BioAssay AID492950 (Southern Research Specialized Biocontainment Screening …, 2010).

Potency and affinity values are given separately. Active and inactive are the calls of the source. Where a call stands in place of a potency, no number is given. How the calls were made is not given here.

This experiment in a line: viability loss in mammalian cells – cytotoxicity control, dose response (AID 492950). The following applies: mammalian cell viability, cytotoxicity counter-screen; series mostly up to 40 µM.
Turning to `O=C1NC2=C(CCc3ccccc32)C(c2ccccc2)N1` (stereo unspecified), the outcome was inactive.

Take `Cc1nn(C)c(C)c1C1C(C#N)=C(N)Oc2n[nH]c(C)c21` (stereo unspecified): the call was inactive.

`Fc1ccc(Oc2nc(-c3ccccc3)nnc2C(F)(F)F)cc1`: the molecule was classed as inactive.

`CC1=NNC(=O)C1Cc1c(Cl)cccc1Cl` (stereo unspecified): the call was inactive.

With `O=C(Cc1cc(=O)[nH][nH]1)N/N=C/c1ccccc1Cl`, the result was inactive.

In the case of `CCOc1ccccc1C1C(C#N)=C(N)Nc2onc(-c3ccccc3)c21` (stereo unspecified), the result was inactive.

For `CC(=O)N(C1CC(C)C(C#N)(C#N)C1(C#N)C#N)N(C)C` (stereo unspecified), the outcome was inactive.

`C/C(=N\NC(=O)Cc1cc(=O)[nH][nH]1)c1cccc([N+](=O)[O-])c1`: the result was inactive.

On to `CC(/C=N/NC(=O)Cc1cc(=O)[nH][nH]1)=C\c1ccccc1`, for which the result was inactive.

Consider `O=C(CSCc1cc(=O)[nH][nH]1)Nc1ccc(F)cc1`, for which the molecule was called inactive.

With `N#CC1=C(N)Oc2n[nH]c(-c3cccs3)c2C1c1cccs1` (stereo unspecified), the call was inactive.
